# LGR2 inh – inhibitors of bursicon-induced LGR2 CRE-luciferase signal, primary screen, cell-based, HEK293, CRE-luciferase reporter, bursicon stimulation; bursicon-stimulated, 4 h; Drosophila bursicon receptor LGR2 (rickets); inhibition, % at 9.99 µM; 380,000 tested, 0.35% active; AID 720647, 2013;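 active means drop in luminescence signal, shown as inhibition above about 50% in the replicate tests, limit read from the data, passing the limit was not always enough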;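 further: agonist challenge used bursicon conditioned medium at about half maximal strength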
# EWS-Fli block – EWS/Fli-driven NR0B1 reporter inhibitors, primary screen, A673 cells, NR0B1 luciferase, luminescence, MLPCN library | viability-normalised | 350,000 tested, 0.67% active | inhibition, % at 12.6 µM | AID 651661, 2012;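 active means mean inhibition of at least 50% after viability correction, with every replicate also passing that limit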;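 further: firefly luciferase signal divided by Alamar Blue viability fluorescence both relative to DMSO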
# TROY NFkB inh – inhibitors of TROY-driven NF-kB signaling, primary screen, Q293 LMP1-TROYcd cells, NF-kB luciferase, uHTS; Q293 LMP1-TROYcd NF-kB luciferase reporter, 4 h; inhibition, % at 10 µM; 360,000 tested, 0.98% active;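 active means compounds whose plate-normalised and pattern-corrected inhibition of the luciferase reporter signal at the single screening dose is 50% or more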
# TWEAK-Fn14 inh – inhibitors of TWEAK-Fn14 signaling, primary screen, luciferase reporter cells, uHTS; TWEAK-stimulated Fn14 reporter cells, luciferase luminescence, 8 h; inhibition, % at 10 µM; 360,000 tested, 2% active; in the data active means inhibition above about 50%
# EBV LMP1 NFkB – EBV LMP1-driven NF-kappaB luciferase reporter inhibitors, primary screen, cell-based, luminescence, single point; LMP1-induced NF-kappaB luciferase reporter cells; inhibition, % at 12.5 µM; 350,000 tested, 0.69% active; AID 504558, 2011; in the data active means inhibition above about 41%;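 further: 0% = neutral control wells and 100% = reference inhibitor control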
# PAX8 reporter – inhibitors of PAX8-driven TPO luciferase reporter, primary screen, RMG-I cells, single concentration | SteadyGlo, 24 h | inhibition, % at 12.6 µM | 360,000 tested, 1.2% active | AID 652154, 2013;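 active means mean replicate inhibition at least 60% with every replicate also reaching 60%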;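 further: luciferase light reporting Pax8 driven TPO promoter activity; plate controls were median of neutral control wells for no effect and mitoxantrone controls for full effect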
# * = called active by the depositor; . = not tested or not shown. Hits are enriched below; roughly 3.2% of the tested compounds scored in any of these assays.
SMILES,LGR2 inh,EWS-Fli block,TROY NFkB inh,TWEAK-Fn14 inh,EBV LMP1 NFkB,PAX8 reporter
C[C@@H]1CN([C@@H](C)CO)C(=O)c2cc(NS(=O)(=O)c3ccccc3)ccc2O[C@@H](C)CCCCO[C@@H]1CN(C)Cc1ccc(C(F)(F)F)cc1,23,-9,.,.,.,106*
COc1cccc(-c2ccc([C@H]3[C@H](CO)N4C(=O)CN(C(=O)c5ccncc5)C[C@@H]34)cc2)c1,10,.,.,.,.,.
O=C(CSc1nc2ccccc2[nH]1)N/N=C/c1ccncc1,-4,-2,57*,-31,.,21
Cc1sc2ncnc(Sc3nnnn3-c3ccccc3)c2c1C,66*,.,67*,101*,2,.
CCCCCCCCCc1nc2sc3c(c2c(=O)n1NC(=O)c1ccc([N+](=O)[O-])cc1)CC(C)(C)OC3,24,.,42,56*,3,2
O=C1Nc2ccccc2N(O)N1c1cc(-c2cccc(Cl)c2)no1,.,.,-27,8,22,-6
Clc1c(Cl)c(Cl)c2n[nH]nc2c1Cl,4,2,60*,-23,-1,8
COCC(C)n1c(C)cc(C(=O)COC(=O)c2n[nH]c3ccccc23)c1C (stereo not drawn),.,.,78*,67*,25,.
COc1ccc(-c2ccc(C3[C@H]4CNC[C@@H]3N4CC3CCOCC3)cc2)cc1 (stereo partly drawn),-17,5,.,.,.,.
CCOC(=O)/C(C#N)=C/c1cc(C)n(-c2ccc(C)cc2)c1C,-3,.,50*,42,-48,.
Cc1ccccc1NC(=O)Nc1ccc2c(c1)C(=O)N(C)[C@H]1CC[C@H](CC(=O)O)O[C@H]1CO2,-10,5,.,.,.,52
COc1ccc(C(=O)c2sc(Nc3ccccc3)nc2N)cc1,-4,-79,25,45,-8,-7
O=C(NCCn1cc(SCc2ccc(F)cc2)c2ccccc21)c1c(F)cccc1F,18,-14,27,38,1,2
C[C@@H]1CN([C@H](C)CO)C(=O)c2cccc(NC(=O)c3ccncc3)c2O[C@H]1CN(C)Cc1ccc(Cl)c(Cl)c1,16,-4,.,.,.,61*
CCOc1cc(C2c3c(n[nH]c3C)C(=O)N2c2ccc(Br)cc2)ccc1O (stereo not drawn),.,.,50*,40,-10,.
COc1ccc2oc(C(=O)Nc3ccccn3)c(C)c2c1,-24,.,8,52*,-6,-160
COc1ccc(NC(=O)c2cc3ccccn3n2)cc1,27,25,-5,63*,16,-41
CO[C@@H](C(=O)N(C)C[C@@H]1OCc2ccccc2-c2ccccc2C(=O)N([C@H](C)CO)C[C@H]1C)c1ccccc1,-18,-2,.,.,.,-38
O=C1CN(Cc2ccc(F)cc2)C[C@@H]2[C@H](c3ccc(Br)cc3)[C@H](CO)N12,-1,13,.,.,.,.
CNC(=O)N/N=C(\N)c1ccccn1,-16,-23,10,12,-7,-39
C[C@@H]1CCCCO[C@@H](CN(C)CC2CC2)[C@H](C)CN([C@H](C)CO)C(=O)c2cc(NC(=O)Nc3ccc(C(F)(F)F)cc3)ccc2O1,-8,37,.,.,.,44
C[C@@H]1CN([C@H](C)CO)C(=O)Cc2cc(NC(=O)CCN3CCOCC3)ccc2O[C@H]1CN(C)Cc1ccc(C(F)(F)F)cc1,6,-7,.,.,.,-9
Cc1cccc(NC(=O)c2ccc3c(=O)n4c(nc3c2)CCCCC4)n1,17,9,40,57*,21,-62
C[C@@H]1CN([C@H](C)CO)C(=O)c2cc(NS(=O)(=O)c3cccs3)ccc2O[C@H]1CN(C)C(=O)Nc1cccc2ccccc12,10,-12,.,.,.,.
Cc1ccc(C)c(N2CCN(C(=O)CCS(=O)(=O)c3ccc4c(c3)NC(=O)C(C)S4)CC2)c1 (stereo not drawn),17,.,44,72*,17,62*
SMILES,LGR2 inh,EWS-Fli block,TROY NFkB inh,TWEAK-Fn14 inh,EBV LMP1 NFkB,PAX8 reporter
Cc1ccc(S(=O)(=O)N(C)C[C@@H]2OCCCC[C@@H](C)Oc3ccc(NC(=O)Nc4ccc5c(c4)OCO5)cc3C(=O)N([C@@H](C)CO)C[C@@H]2C)cc1,-7,-5,.,.,.,-16
N#CC(c1ccccc1)c1ccc2c(C(F)(F)F)cc(C(F)(F)F)nc2n1 (stereo not drawn),.,.,59*,53*,21,.
Cc1nn(-c2ccccc2)c(C)c1NC(=O)COc1ccc2ccccc2c1,38,12,55*,45,6,.
Cc1ccc(Nc2nc(N)nc(CN3CCN(c4ccccc4)CC3)n2)cc1Cl,.,.,-5,47,-1,.
COc1ccc(C(=O)O/N=C(/c2ccccc2)c2ccncc2)cc1,-36,-5,16,4,4,-44
COc1ccc(-c2cnc3c(c2)C(=O)N([C@H](C)CO)C[C@H](C)[C@H](CN(C)S(=O)(=O)c2ccc(F)cc2)O3)cc1,1,4,.,.,.,6
COc1cccc(C=C2Cc3ccccc3C2=O)c1,13,-100,-36,-11,.,-34
C[C@@H]1CCCCO[C@H](CN(C)CC2CCCCC2)[C@@H](C)CN([C@H](C)CO)C(=O)c2cc(NS(=O)(=O)c3ccc(F)cc3)ccc2O1,-8,-3,.,.,.,1
O=C(Nc1cccc(S(=O)(=O)N2CCCC2)c1)c1ccc2c(=O)n3c(nc2c1)CCCCC3,0,7,28,57*,17,27
Cc1noc(C)c1S(=O)(=O)Nc1ccc2c(c1)C(=O)N([C@H](C)CO)C[C@H](C)[C@@H](CN(C)S(=O)(=O)c1cn(C)cn1)O2,.,-2,.,.,.,-7
O=S(=O)(Nc1cc2nc3ccccc3nc2n1Cc1ccccc1)c1ccc(Cl)cc1,.,-9,49,96*,3,36
CC(=O)c1cccc(N(C(=O)c2ccco2)C(C(=O)NC2CCCC2)c2ccccc2F)c1 (stereo not drawn),-3,-5,-8,53*,-4,6
CCCC(=O)Nc1cnc(NC(=O)c2cccc(F)c2)cc1C,.,.,29,66*,24,.
c1ccc(COc2cccc(-c3cc4nc(NCCOc5ccccc5)ccn4n3)c2)cc1,-3,6,-8,27,.,15

# Compound activity from PubChem.
